Screening data: PubChem BioAssay, several laboratories
In the library only some 0.45% were active in any assay of this set; here they are far more common.
NCOA3 inh: SRC3 coactivator transcriptional activity inhibitors, primary screen, cell-based, luminescence; HEK293 GAL4-SRC3 luciferase reporter; inhibition, % at 3.6 µM; actives 0.17% (n = 360,000); AID 588352, 2011;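 active = inhibition above a per-campaign cutoff, the mean of all compounds plus 3 SD, cut at about 60% in these data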;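 also: 0% = DMSO-treated cells and 100% = gossypol-treated cells at 36 µM; higher means less SRC3-driven luciferase light from the GAL4 reporter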
LGR2 antag: inhibitors of bursicon-induced LGR2 CRE-luciferase signal, primary screen, cell-based, HEK293, CRE-luciferase reporter, bursicon stimulation | bursicon-stimulated, 4 h | inhibition, % at 9.99 µM | actives 0.35% (n = 380,000) | AID 720647, 2013;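 active = drop in luminescence signal, shown as inhibition above about 50% in the replicate tests, limit read from the data, passing the limit was not always enough; inconclusive = probably only some replicates passing the limit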;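 also: agonist challenge used bursicon conditioned medium at about half maximal strength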
SRC2 inh: inhibition of GAL4-SRC2 driven luciferase reporter, primary screen, SRC2 inhibitor project, cell-based, luminescence | AID 651957, 2012 | HEK293 GAL4-SRC2 luciferase reporter | actives 0.17% (n = 370,000) | inhibition, % at 9 µM | Nuclear receptor coactivator 2 (Homo sapiens), Q15596;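 active = inhibition above the mean inhibition of all tested compounds plus 3 SD, set per campaign, cut at about 52% in these data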;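 also: 0% = DMSO treated cells and 100% = cells given Gossypol at 36 µM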
NR5A2 inv ag: LRH-1 (NR5A2) inverse agonists, primary screen, cell-based, luminescence, HEK293T, StAR-luciferase reporter; Nuclear receptor subfamily 5 group A member 2 (Homo sapiens), O00482; LRH-1 transfected, 24 h; inhibition, % at 3.6 µM; actives 0.13% (n = 360,000);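 active = inhibition above the mean inhibition of all tested compounds plus 3 SD, cut at about 73% in these data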;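 also: 0% = DMSO wells and 100% = reporter-only cells lacking LRH-1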
SRC1 inh: SRC1 coactivator transcriptional activity inhibitors, primary screen, cell-based, luminescence. actives 0.12% (n = 360,000). Nuclear receptor coactivator 1 (Homo sapiens), Q15788. inhibition, % at 3.6 µM. AID 588354, 2011. HEK293 GAL4-SRC1 luciferase reporter;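 active = inhibition above the campaign mean plus 3 SD, with each screening campaign given its own cutoff, cut at about 60% in these data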;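 also: 0% = DMSO treated cells and 100% = gossypol at 36 µM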
* marks the source's active call; other numbers are inactive results; ? = inconclusive; . = no result shown; ! = a repeat was not active.

SMILES | NCOA3 inh | LGR2 antag | SRC2 inh | NR5A2 inv ag | SRC1 inh
CCCNC(=O)c1nnsc1S(=O)(=O)c1ccc(Cl)cc1 | 38.7 | 96.2* | 20.1 | -38.9 | 26.2
CCCNC(=O)NS(=O)(=O)c1ccc(Cl)cc1 | 18.1 | 6.6 | -5.5 | 27.1 | 10.7
CC(=O)Nc1ccc(NC(=O)c2nc(S(=O)(=O)Cc3cccc(C)c3)ncc2Cl)cc1 | -48.6 | -39.2 | 82.8* | -55.3 | -39.7
COc1cc(C=O)ccc1OCCCOc1ccccc1[N+](=O)[O-] | -23.7 | -23.2 | -46.1 | 8.3 | -29.6
O=C1C=C(O)c2cccc(O)c2C1=O | 23.9 | . | -3.3 | 5.4 | -39.5
CN(C)CC(=O)N1[C@@H](CO)[C@@H](c2ccccc2)C12CN(C(=O)c1cccc(F)c1)C2 | . | 23.3 | . | . | .
CC(=O)Oc1ccccc1C(=O)C=Cc1cccc([N+](=O)[O-])c1 | 6.3 | 101.4* | -17.2 | 27.2 | -7.1
CC(C)(C)c1ccc(-c2noc(CCC(N)=O)n2)cc1 | 59.1 | 15.2 | 83.2* | 76.3* | 51.3
CCOc1ccc(C2C=C(c3ccc(F)cc3)Nc3ncnn32)cc1 (stereo unspecified) | -64.5 | . | -52.4 | -63.1 | -43.5
CCC(=O)N1CCC2(CC1)CN(Cc1ccc3c(c1)OCO3)[C@@H](CO)c1c2c2ccc(OC)cc2n1C | . | 4.1 | . | . | .
COc1ccccc1NC(=O)N[C@H]1CC[C@H](CCNS(=O)(=O)c2ccc(C)cc2)O[C@@H]1CO | . | 23.1 | . | . | .
CCOC(=O)c1ccc(NC(=O)c2nc(S(=O)(=O)Cc3ccccc3)ncc2Cl)cc1 | -74.2 | -9.1 | -26.0 | -33.1 | -44.2
Cc1ccc(/C=C2\SC(=S)N(CCCC(=O)Nc3ccc(O)cc3)C2=O)cc1 | 46.7 | -18.1 | 66.5* | 8.9 | 22.8
O=C(CN1C(=O)c2ccccc2S1(=O)=O)N1CCN(c2ccccc2F)CC1 | 7.7 | . | -2.0 | -8.3 | 5.0
O=C(O)CCSc1nc2ccccc2s1 | 15.8 | -10.0 | 77.9* | -4.5 | 19.1
COC(=O)C[C@H]1CC[C@@H](NC(=O)Nc2ccc(C(F)(F)F)cc2)[C@H](CO)O1 | . | 1.2 | . | . | .
Cc1nc(Nc2nc(CSc3nc4ccccc4[nH]3)cc(=O)[nH]2)nc2ccccc12 | 34.3 | 82.1* | -6.0 | -5.4 | 23.9
COc1cccc(C(=O)Nc2ccc3ccccc3c2)c1 | -71.8 | ? | 8.5 | -137.9 | -117.1
Cc1cccc(/C=N/Nc2ccc3ccccc3n2)c1 | 49.5 | 79.3* | 7.2 | 20.7 | 35.8
COc1cccc(C#Cc2ccc([C@H]3[C@H]4CN(C(=O)Cc5cccnc5)CC(=O)N4[C@H]3CO)cc2)c1 | . | -2.6 | . | . | .
C=CS(=O)(=O)c1ccc(Oc2ccc(S(=O)(=O)C=C)cc2)cc1 | -135.0 | 101.6* | 70.2* | 9.2 | -294.6
Cc1ccc(NCCN(C)C)c2c(=O)c3cc(O)ccc3sc12 | 58.8 | -4.3 | -68.7 | 43.0 | 64.0*
Cc1ccc(NC(=O)COc2ccccc2[N+](=O)[O-])nc1 | -68.4 | 53.9* | -56.7 | -144.8 | -107.9
COc1ccc(OC(=O)C(C)N2C(=O)c3ccccc3C2=O)cc1 (stereo unspecified) | -5.1 | 9.0 | 7.8 | -6.3 | 12.8
C[C@@H]1CN([C@@H](C)CO)C(=O)Cc2cc(NC(=O)CCCCCC(=O)Nc3ccccc3N)ccc2O[C@@H]1CN(C)CC1CC1 | . | 18.8 | . | . | .
SMILES | NCOA3 inh | LGR2 antag | SRC2 inh | NR5A2 inv ag | SRC1 inh
CNC(=O)COC(=O)c1ccccc1C(=O)c1ccc(Cl)c([N+](=O)[O-])c1 | -49.1 | 102.4* | -87.8 | -13.1 | -75.5
c1ccc(-c2nc(-c3ccccn3)nc(-c3ccccn3)n2)nc1 | -1.2 | 2.7 | -5.1 | 31.4 | -4.1
COCCn1c(C)cc(C(=O)CSc2nnnn2C2CCCC2)c1C | 34.3 | 79.9* | 39.0 | 24.0 | 43.4
CCC(C)N(CC(=O)Nc1cccc(C)c1C)C(=O)CCl (stereo unspecified) | 61.9* | . | . | 42.4 | 61.6*
CC(C)(C)c1ccc(Cn2c(=O)cnc3ccccc32)cc1 | 21.3 | 59.9* | 37.4 | 5.4 | 16.3
O=C(Nc1cc(F)ccc1F)N1CC(=O)N2[C@H](CO)[C@@H](c3ccc(/C=C/c4ccccc4)cc3)[C@@H]2C1 | . | -24.7 | . | . | .
CC(C)C#Cc1cnc2c(c1)C(=O)N([C@@H](C)CO)C[C@@H](C)[C@H](CN(C)Cc1ccccn1)O2 | . | 2.2 | . | . | .
C[C@H](CO)N1C[C@H](C)[C@@H](CN(C)CC2CC2)Oc2ccc(NC(=O)Cc3ccccc3)cc2C1=O | . | 2.5 | . | . | .
CCOc1cnn(-c2cc(Oc3ccc(C)cc3)ncn2)c(=O)c1Cl | -11.0 | 7.6 | -9.2 | -10.3 | -2.8
O=[N+]([O-])c1ccc(O)c2cccnc12 | -10.2 | . | -13.8 | -3.3 | -10.2
CNC(=O)c1nnsc1S(=O)c1ccc(Cl)cc1 (stereo unspecified) | 18.1 | 102.4* | 6.4 | -94.9 | 8.9
NNc1ccc2c(C(F)(F)F)cc(C(F)(F)F)nc2n1 | 5.1 | 14.8 | -2.1 | 6.5 | 3.4
Brc1ccc2c(c1)CN1CCCC1=N2 | 39.4 | 7.0 | -1.4 | 44.7 | 60.9*
CCCC(=O)NC(c1ccccc1Cl)c1ccc2cccnc2c1O (stereo unspecified) | 47.2 | 24.4 | 31.4 | 84.0* | 53.0
C[C@H]1CN([C@@H](C)CO)C(=O)c2cc(C3=CCCCC3)cnc2O[C@@H]1CN(C)C(=O)Cc1ccncc1 | . | -24.5 | . | . | .
Nc1ccc(Oc2cccc(Oc3ccc(N)cc3)c2)cc1 | 44.3 | -15.2 | 85.7* | 66.6 | 43.6
CCOC(=O)/C=C/C(=O)Nc1ccc(Oc2ccccc2)cc1 | 9.9 | 101.7* | -11.4 | 4.1 | -14.7
O=C(COc1ccc2ccccc2c1)Nc1nccs1 | -60.6 | 72.5* | -31.1 | -130.5 | -71.4
COc1ccc(/C=C2\SC(=O)N(CCCC(=O)Nc3ccc(C(=O)O)cc3)C2=O)cc1 | 72.7* | 0.4 | 90.7* | 74.2* | 72.7*
O=C(CN1C(=O)c2ccccc2S1(=O)=O)c1ccc(F)cc1 | 46.0 | 74.5* | 32.4 | -15.9 | 13.7
CN(C)c1ccc(C2NC(=O)c3ccccc3N2)cc1 (stereo unspecified) | -95.8 | 53.6* | -58.0 | -113.8 | -97.1
COc1ccc(NC(=O)Nc2ccc3c(c2)CC(=O)N([C@H](C)CO)C[C@H](C)[C@@H](CN(C)S(=O)(=O)c2ccc(C)cc2)O3)cc1 | . | -4.8 | . | . | .
CCC(=O)N(C1=C(NC(C)C)C(=O)c2ccccc2C1=O)C(C)C | 4.1 | 13.2 | -7.3 | 12.3 | 7.8
C[C@@H]1CN([C@@H](C)CO)S(=O)(=O)c2ccc(-c3ccccc3)cc2O[C@H]1CN(C)C(=O)C1CCC1 | . | -2.8 | . | . | .
